The record followed here is paper PMC12136788.

B1: chr2:1632407:1632508:-|3pUTR|ENSG00000130508|msi1|total|mutant (ssRNA)
RNA: GGGAGUUCUACAGUCCGACGAUCUUGGUAAGUGAUUGAUAAAAAUUGGUUGGUGUUUCAUGACAUGUGGACUUCUUUUGAAACCGCAAGUCAAAUGCCGUGACCAAAUUGUGGAAGAGAUUUCUGUCAAACCGGAAAUGUGUACAACAGAGGAUUGAGCAUCA
B2: ENSG00000198589:be:win_3901|CDS|ENSG00000198589|bound_else_gene|NA|bound_elsewhere_windowed (ssRNA)
RNA: GGGAGUUCUACAGUCCGACGAUCUCUACUGUGUUUCGUAUUCCUGAGUUCAACUGGUCUCAGAUGCAUCAACGUUUGCUCACUGAUCUAUUAUUUUCAAUAGAAACAGAUAUACAGAUGUGGAGAAGCCAUUCAACAAAGACACAACAGAGGAUUGAGCAUCA
B3: chr6:21593967:21594078:+|5pUTR|ENSG00000124766|unk|FALSE|bound_elsewhere (ssRNA)
RNA: GGGAGUUCUACAGUCCGACGAUCUUAGUGCCGAUUCCGCCCACAGAGAGUCCUGGAGCCACAGUCUUUUUUGCUUUGCAUUGUAGGAGAGGGACUAAGUGCUAGAGACUAUGUCGCUUUCCUGAGCUACCGAGAGCGCUCGUGCAACAGAGGAUUGAGCAUCA
B4: chr9:88477803:88477904:+|3pUTR|ENSG00000106723|msi1|FALSE|bound_elsewhere (ssRNA)
RNA: GGGAGUUCUACAGUCCGACGAUCGACAAUACAAGACAUGAAUCUAUGUAUAAAAUUUAUCGGCCUUUCUCAUUUACCUGCUCUAGUAUUAUUGUAUUGUGUGUGCGUGCGUGUGUGAUGUCAGGCUGCCACGUAAAACUUCAGCAACAGAGGAUUGAGCAUCA
B5: chr17:68278117:68278284:-|CDS|ENSG00000108932|unk|FALSE|unique (ssRNA)
RNA: GGGAGUUCUACAGUCCGACGAUCGCUUUGUUCCAAAGCCAAUGUGUAUACUGAAGUGCCUGAUGGAGGAUGGGGCUGGGCGGUAGCUGUUUCAUUUUUCUUCGUUGAAGUCUUCACCUACGGCAUCAUCAAGACAUUUGGUGUCAACAGAGGAUUGAGCAUCA
B6: ENSG00000112146:stop:overlap|stop_codon|ENSG00000112146|stop_codon|NA|stop_codon (ssRNA)
RNA: GGGAGUUCUACAGUCCGACGAUCACACCCCCUUGUUCUUCGCCAGAGUAAGGAGCUACACAGCUUUCUCAGAAAGGCCUCUGUAGAGCCUCAAGUCCAGUCCUCUAUCACUUUUGCAUGAAUUAAAGUAUAUAGCGCAAAAGACAACAGAGGAUUGAGCAUCA
B7: ENSG00000070961:be:win_5851|3pUTR|ENSG00000070961|bound_else_gene|NA|bound_elsewhere_windowed (ssRNA)
RNA: GGGAGUUCUACAGUCCGACGAUCAUGAAUGUAAUUACCAAAAGAUUUAGAAGUGCAUGUGCUUUGGAGGAUUUGUAUUGAGCUUUUACAGUAUUCAUUUUUCAACUCAAGGCAAUGGCUUUCUACACCAACUCUAAUCCAUAACAACAGAGGAUUGAGCAUCA
B8: ENSG00000070961:be:win_3451|CDS|ENSG00000070961|bound_else_gene|NA|bound_elsewhere_windowed (ssRNA)
RNA: GGGAGUUCUACAGUCCGACGAUCAGGAUAGAAGAUUCAGAGCCUCAUAUCCCCCUUAUUGAUGACACUGAUGCCGAAGAUGAUGCUCCUACAAAACGUAACUCCAGUCCUCCACCCUCUCCCAACAAAAAUAACAAUGCUGUUCAACAGAGGAUUGAGCAUCA
B9: chr11:61866962:61867357:+|3pUTR|ENSG00000134824|msi1|FALSE|unique (ssRNA)
RNA: GGGAGUUCUACAGUCCGACGAUCAGAUUCAGGGGAAGGGCAGGCACCAACAACUCAGAAUGGGGGCUUUCGGGGAGGGCGCCUAGUCCCCCCAGCUCUAAGCAGCCAGGAGGGACCUGCAUCUAAGCAUCUGGGUUGCCAUGGCAACAGAGGAUUGAGCAUCA
B10: chr2:32508095:32508220:+|CDS|ENSG00000115760|unk|total|mutant (ssRNA)
RNA: GGGAGUUCUACAGUCCGACGAUCAGCCGAAGCCGCUUCUGCUGUCUGCCUCCGACUACAUCGUCCACGGGAUGCCAGCACAUCCGGCCUUUCACAAAUUAAAUUAUUGGGGCUCACUGCUUUUGGUACCACCUCUUCUGCAACCAACAGAGGAUUGAGCAUCA
B11: chr14:92797766:92797867:+|CDS|ENSG00000066455|msi1|total|mutant (ssRNA)
RNA: GGGAGUUCUACAGUCCGACGAUCCAUUUUGUGCGAAGAAAAAAGUCAGAACCUGAUGAUGAGCUGCUGUUUGAUUUUCUUAACCGUUCACAGAAGGAGCCUACCGGGAGGGUGGAAAUCAGAAAGGAAAAAGGCAAGACACCUCAACAGAGGAUUGAGCAUCA
B12: chr18:70325936:70326038:+|CDS|ENSG00000170677|unk|total|mutant (ssRNA)
RNA: GGGAGUUCUACAGUCCGACGAUCAGCUUUCGCUCCCAUGGUAAAACACUUCACACCCGAAUUGAGCACUCAAAUGGCCGGUUCCGCUUUUAUGAACAGCCAGAUGUGGAAGGACAUACGUCCACCGUUGAUCUAAUUGAGCAUCAACAGAGGAUUGAGCAUCA
B13: chr11:43405833:43405939:+|CDS|ENSG00000052841|unk|FALSE|unique (ssRNA)
RNA: GGGAGUUCUACAGUCCGACGAUCGGCCCAAACCCCUGACUGUUCCAUAACUGACUUCAGAAAAAGCCACACUCUGUCCUACUUAGUCAAAGAAUUAGAGGUUCGCAUGGAUCUGAAAGCCAAAAUGCCAGAUGACCAUGCACGCAACAGAGGAUUGAGCAUCA
B14: chr6:1612588:1612689:+|3pUTR|ENSG00000054598|msi1|total|mutant (ssRNA)
RNA: GGGAGUUCUACAGUCCGACGAUCUUUAUUCAUGGACUUGUUUUAAAAUGUAAAUUGCAACACCGUAAUUUAUUUUUAAUUUGCCGUUGGAUGUCGUGGACCAAACGCCAGAAAGUGUUCCCAAAACCUGACGUUAAAUUGCCUCAACAGAGGAUUGAGCAUCA
B15: chr2:111862450:111862553:-|CDS|ENSG00000153107|unk|FALSE|unique (ssRNA)
RNA: GGGAGUUCUACAGUCCGACGAUCUCUUUUUCAGGGGUGCAAAGGUUCAACAUUUCAAGCCAUAAUCAGUCUCCAAAGAGACAUAGUAUUUCUCAUUCUCCAAAUAGUAAUUCUAAUGGCUCCUUUCUUGCACCAGAAACGGAGCAACAGAGGAUUGAGCAUCA
B16: chr7:83961326:83961382:-|CDS_3pUTR|ENSG00000075213|msi1_unk|FALSE|overlapping (ssRNA)
RNA: GGGAGUUCUACAGUCCGACGAUCAAACAGGAGGACCCACGAAUUUGAGAGGGCACCCAGGAGUGUCUGAGCUGCAUUACCUCUAGAAACCUCAAACAAGUAGAAACUUGCCUAGACAAUAACUGGAAAAACAAAUGCAAUAUACAACAGAGGAUUGAGCAUCA
B17: ENSG00000124766:be:win_3951|3pUTR|ENSG00000124766|bound_else_gene|NA|bound_elsewhere_windowed (ssRNA)
RNA: GGGAGUUCUACAGUCCGACGAUCGUUUGGGGGAAAAAAAAGAAAAAAUCAUGCCAGCUAAUCAUGUCAAGUUCACUGCCUGUCAGAUUGUUGAUAUAUACCUUCUGUAAAUAACUUUUUUUGAGAAGGAAAUAAAAUCAGCUGCAACAGAGGAUUGAGCAUCA
B18: chr17:29262523:29262623:-|3pUTR|ENSG00000108256|msi1_unk|FALSE|overlapping (ssRNA)
RNA: GGGAGUUCUACAGUCCGACGAUCACUUUGACUGAUAUUGUAAUUUUCAAAUGUAUAAUAUGUUUACAGAUGUGCCCUGCAUUUAGUCUGCCUUGUUCCUAUUUUGAUUUUUGUUGAGUCUCCUGCCUGCUUGCCAAAAGCUAGCAACAGAGGAUUGAGCAUCA
B19: chrX:149581652:149582231:-|three_prime_utr|ENSG00000267978|control|control|control (ssRNA)
RNA: GGGAGUUCUACAGUCCGACGAUCCAAAUGUUCUUUUAAUGGUCAGUUUAAUGAACUUCACCAUCGAAGUUAAUGAAUGACAGUAGUCACACAUAUUGCUGUUUAUGUUAUUUAGGAGUAAGAUUCUUGCUUUUGAGUCACAUGCAACAGAGGAUUGAGCAUCA
B20: chr15:48879495:48879609:+|3pUTR|ENSG00000255302|msi1|total|mutant (ssRNA)
RNA: GGGAGUUCUACAGUCCGACGAUCGACACUAAAUGUGUGUGAAUGUACAAAGAAAACAAACCAUUGCUUAUGCUGUUAUAUACCCGAGAAAUUUUGUUUUGCUUGCUGUUUUAACUUGACAGAUGAAGGACUUCCGUUGAACUUCAACAGAGGAUUGAGCAUCA
B21: chr16:87831719:87831834:-|3pUTR|ENSG00000103257|msi1_unk|FALSE|overlapping (ssRNA)
RNA: GGGAGUUCUACAGUCCGACGAUCCCUGCGUUUGGAGGCCCCUGGGCUCUCACCCAGUCCCCACCCGCCUGCAGAGAGGGAACUAGGGCACCCCUUGUUUCUGUUGUUCCCGUGAAUUUUUUUCGCUAUGGGAGGCAGCCGAGGCAACAGAGGAUUGAGCAUCA
B22: chr8:93925380:93925481:+|3pUTR|ENSG00000164951|msi1|total|mutant (ssRNA)
RNA: GGGAGUUCUACAGUCCGACGAUCAUUUAUUUCUAAAUGUUUUGACUGGGCAUUUUUCUUUUAAUGAAAUAUGUGGACUGCUCCCGCAAACCCUAUUUUCAGCUACUAUUUGAAUAUUCUUGAACACCACCACUGAAGAGUUUCCAACAGAGGAUUGAGCAUCA

The full ranking holds about 5,800 sequences; the median of “enrichment r” is about 0.68, and the highest 2% start at about 11. These entries were drawn from the full list.

In the assay the target is T1, UNK ZnF1-6 (called full-length) (human, UniProt Q9C0B0 30-357).
T1 sequence: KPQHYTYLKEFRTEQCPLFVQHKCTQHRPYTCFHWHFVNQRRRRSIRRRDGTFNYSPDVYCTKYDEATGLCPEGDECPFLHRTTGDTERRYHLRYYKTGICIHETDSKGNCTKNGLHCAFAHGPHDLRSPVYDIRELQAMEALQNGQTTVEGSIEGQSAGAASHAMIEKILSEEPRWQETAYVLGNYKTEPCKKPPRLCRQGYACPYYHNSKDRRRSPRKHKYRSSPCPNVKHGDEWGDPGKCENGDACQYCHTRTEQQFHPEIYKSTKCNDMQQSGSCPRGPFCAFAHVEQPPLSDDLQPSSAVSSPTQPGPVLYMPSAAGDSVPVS
Nature of the assay: nsRBNS (natural sequence RNA bind-n-seq); RBNS binding buffer (assumed for nsRBNS): 25 mM Tris pH 7.5, 150 mM KCl, 3 mM MgCl2, 0.01% Triton X-100, 500 ug/ml BSA, 20 U/ml SUPERase-In, 4 C; UNK is unkempt and MSI1 is Musashi-1; names of the RNAs are library labels; protein concentration not given here; high values mean tight binding.
On to B1, for which the binding signal was determined as 0.207 enrichment R. Turning to B2, the binding signal stood at 0.382 enrichment R. As for B3, the binding signal was determined as 0.815 enrichment R. For B4, the binding signal came to 1.09 enrichment R. For the molecule B5, the binding signal was found to be 0.822 enrichment R. The same measure for B6: 0.367 enrichment R. Consider B7, for which the binding signal was determined as 0.908 enrichment R. B8 returned a binding signal of 0.813 enrichment R.

On to B9, for which the binding signal amounted to 0.948 enrichment R. The same measure for B10: 0.577 enrichment R.

As to B11, the binding signal was determined as 0.771 enrichment R. B12 yielded a binding signal of 0.461 enrichment R. For B13, the binding signal is 1.07 enrichment R.

B14 gave a binding signal of 0.325 enrichment R.

As to B15, the binding signal came out at 1.49 enrichment R.

For the molecule B16, the binding signal is 0.962 enrichment R.

Take B17: the binding signal was determined as 0.788 enrichment R. B18 showed a binding signal of 0.807 enrichment R.

In turn, B19 returned a binding signal of 0.441 enrichment R. Then B20, with 0.453 enrichment R.

B21 returned a binding signal of 0.701 enrichment R. In the case of B22, the binding signal is 0.657 enrichment R.
